Screening data: PubChem, several laboratories
An excerpt weighted towards active compounds, which were near 2.9% of everything screened.
MEKK2wt PB1 HTS: raises or lowers MEK5 binding to wildtype human MEKK2 PB1 domain; bead flow cytometry, Alexa488-MEK5 binding to MEKK2 WT; actives lie on both sides; binding response (% of control), % at 10 µM; 290,000 compounds, 1.1% hits; AID 1531; in the data active means binding response below about 67% or above about 130%
CRFBP-R2 block: antagonists of CRF-binding protein/CRF-R2 receptor complex | inhibition, % at 11.8 µM | 350,000 compounds, 0.59% hits | HEK293 CRF-R2/CRF-BP, CRF-induced calcium fluorescence;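 active means inhibition of the ligand-induced calcium signal above about 50% at the single tested concentration, limit read from the data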
CRFR2-BP ag: agonists of human CRF-binding protein/CRF-R2 receptor complex | HEK293 CRF-R2/CRF-BP, calcium dye fluorescence (FLIPR); percent of saturating CRF peptide response | activation, % at 13.2 µM | 350,000 compounds, 0.46% hits | AID 588473;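 active means activation of at least 50%, plus an integration ratio under a set limit after plate pattern correction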;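 further: plate controls were neutral control wells without compound for no effect and CRF at EC100 for full effect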
MEKK3 PB1 HTS: raises or lowers MEK5 binding to the human MEKK3 PB1 domain. Q99759. binding response (% of control), % at 10 µM. 290,000 compounds, 1.4% hits. AID 1529. bead-based flow cytometry, Alexa488-MEK5 binding to MEKK3; actives lie on both sides; 0 = blocked by unlabeled MEK5, 100 = vehicle;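 active means binding response more than 3 SD above or below the average of its plate-row segment, actives on both sides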;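 further: Alexa488 bead fluorescence after subtracting the streptavidin-only scavenger bead signal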
MEKK2mut PB1 HTS: signal of MEK5 binding to mutant human MEKK2 PB1 domain; bead flow cytometry, Alexa488-MEK5 binding to MEKK2 mutant; percent response, % at 10 µM; 290,000 compounds, 0.35% hits; AID 1530; in the data active means percent response above about 24%, passing the limit was not always enough
ABCB6 inh 2: inhibitors of human ABC transporter ABCB6; fluorescence ratio to DMSO, % at 10 µM; 360,000 compounds, 0.19% hits; K562-ABCB6 porphyrin accumulation, flow cytometry, 1 h; hits give low values;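 active means fluorescence ratio to DMSO below 75%, the collection mean minus 3 SD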;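 further: signal is porphyrin accumulated inside mitochondria; 100% equals median channel fluorescence of DMSO control wells; lower ratio means ABCB6 inhibition with less porphyrin fluorescence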
* hit, by the source's call; . = not tested or not shown.

SMILES | MEKK2wt PB1 HTS | CRFBP-R2 block | CRFR2-BP ag | MEKK3 PB1 HTS | MEKK2mut PB1 HTS | ABCB6 inh 2
O=C(CCOc1ccccc1)Nc1ccc([N+](=O)[O-])cc1 | 93 | 67* | 1 | 91 | -2 | 98
O=C1C2CC=CCC2C(=O)N1c1nccs1 (stereo not drawn) | . | 3 | 0 | . | . | 107
Cc1c(C(=O)O)sc(S(=O)(=O)N2CCN(C(=O)Cc3ccc(Cl)cc3)CC2)c1C(=O)O | . | -7 | 3 | . | . | 100
COc1cc2c(cc1N)-c1ccc(N)cc1C2 | . | 10 | 8 | . | . | 142
O=C1C=C(c2ccccc2)C(c2ccccc2)C1O (stereo not drawn) | . | -75 | 77* | . | . | 88
O=c1[nH]c2ccccc2nc1/C=C/c1ccc(O)cc1 | 94 | -152 | 104* | 105 | 0 | 113
COc1ccc(CNC(=O)COC(=O)c2ccc(F)c(S(=O)(=O)N3CCCCC3)c2)cc1OC | 100 | 18 | -1 | 95 | -4 | 95
Cc1ccc(C(CC(=O)O)NC(=O)CCNC(=O)c2ccco2)cc1 (stereo not drawn) | . | 1 | -1 | . | . | 99
CCCN1C(=O)/C(=C/c2c(N3CCNC(=O)C3CC(=O)OCC)nc3c(C)cccn3c2=O)SC1=S (stereo not drawn) | 91 | -200 | 191* | 99 | -6 | 311
CCCC(=O)N1CCC1(C)C(=O)NCc1ccccc1SC (stereo not drawn) | . | . | . | . | . | 99
CCOc1ccc2nc(N(CCN(C)C)C(=O)c3cc4ccccc4cc3OC)sc2c1 | 137* | -15 | 1 | 104 | 21 | 102
CCC(C)c1ccc(NC(=O)CN(C)CC(=O)Nc2cccc(OC)c2)cc1 (stereo not drawn) | -6.0* | -4 | 0 | 101 | -6 | 97
COc1ccc2c3c(cccc13)C(=O)CC2 | 90 | -95 | 139* | 94 | -5 | 104
CCOc1ccc(S(=O)(=O)N(C)CC(=O)NC2CCCC2)cc1 | 111 | -1 | -2 | 105 | 9 | 100
COc1cc(C(=O)N/N=C(\c2ccccc2)c2ccccn2)cc(OC)c1OC | 106 | 0 | -2 | 134* | 0 | 96
Cc1c(O)c(CN2CCCCC2)cc2c1oc(=O)c1ccccc12 | 114 | 59* | 7 | 106 | 5 | 100
O=C(NCCc1ccccc1)C(c1cccs1)N(C(=O)CCl)c1ccc(Cl)cc1 (stereo not drawn) | 99 | -41 | 6 | 107 | -1 | 33*
Fc1ccc(/C=N/Nc2nccnc2Cl)cc1 | 108 | 6 | 0 | 101 | 1 | 96
CCCCC1(C)OC(=O)C(=Cc2ccc(-c3ccc(Cl)c(C(=O)O)c3)o2)C(=O)O1 (stereo not drawn) | 96 | 61* | 4 | 94 | -6 | 100
Cc1cccc(N2CCN(S(=O)(=O)c3ccc4c(c3)C(C)(C)C(=O)N4C)CC2C)c1 (stereo not drawn) | 102 | 22 | 0 | 98 | -6 | 100
CC1CCN(CCCCOc2ccc([N+](=O)[O-])cc2)CC1 | . | 15 | -2 | . | . | 93
CCC(CC)NC(=O)COC(=O)c1ccc(OCc2ccc(C(C)=O)cc2OC)c(OC)c1 | 98 | 3 | -1 | 97 | -2 | 98
c1nnc(NCNc2nncs2)s1 | . | -6 | 60* | . | . | 97
CCCCN(c1ccc(C(=O)OC)cc1)S(=O)(=O)c1ccccc1 | 101 | 63* | -1 | 100 | 0 | 96
CCOC(=O)Nc1cc2c(c(N)n1)N=C(c1ccccc1)CN2 | . | -80 | 65* | . | . | 97
SMILES | MEKK2wt PB1 HTS | CRFBP-R2 block | CRFR2-BP ag | MEKK3 PB1 HTS | MEKK2mut PB1 HTS | ABCB6 inh 2
C/C(=N\NC(=O)c1cc(Cl)ccc1O)c1ccc(Br)s1 | 93 | 52* | 31 | 79 | -1 | 102
COc1cc(OC)cc(C(=O)NNC(=O)c2nn(C)c(=O)c3ccccc23)c1 | . | 0 | -3 | . | . | 92
Cc1ccsc1/C=C(\C#N)C(=O)NCc1cccnc1 | 107 | 9 | 2 | 104 | 2 | 108
CC(OC(=O)/C(C#N)=C/c1ccc(N(C)C)cc1)C(=O)N(C)Cc1ccccc1 (stereo not drawn) | 98 | -61 | 63* | 101 | 1 | 450
COc1ccccc1C(C(=O)NCc1ccccc1)N(C(=O)c1csnn1)C1CC1 (stereo not drawn) | 104 | -2 | -1 | 103 | 8 | 98
Cc1[nH]c(C)c(S(=O)(=O)NCCc2ccccc2)c1C(=O)N1CCCCC1 | 100 | 70* | 1 | 99 | -6 | 100
